{"source": "paper PMC12136788", "binders": {"B1": {"name": "chr3:185917260:185917361:-|3pUTR|ENSG00000136527|msi1|FALSE|unique (ssRNA)", "RNA": "GGGAGUUCUACAGUCCGACGAUCUGGCAAAAAGCAACAAUAAACAGUUUGAUUUUUACUUUUCUUUCUAACAUAUCAAUGCUUAGCAGAACUAUUCAGAUUGUCAGUAGUAAAUUUAAAGACAAAUGCCCGUUUUCCUCCAGUCAACAGAGGAUUGAGCAUCA"}, "B2": {"name": "chr8:17299120:17299221:-|3pUTR|ENSG00000003987|unk|total|mutant (ssRNA)", "RNA": "GGGAGUUCUACAGUCCGACGAUCUCCUCAUUAUUUAAAAAUGCUAAACCUUGUAUCUCACUUUUUCUCUAACACUGAUUUAACCGCUAACGAGGCCGAAGCAACAUUCAUUCUCCUGGUCUUACAUAUGAAUUUAAGUAUCAGCAACAGAGGAUUGAGCAUCA"}, "B3": {"name": "chr12:21491601:21491717:-|CDS|ENSG00000004700|unk|FALSE|unique (ssRNA)", "RNA": "GGGAGUUCUACAGUCCGACGAUCGCUGCCUCCCAUAGCUCUAACUGAGGAACUGGAUUCUAUAACCAGUGAGCUACAUGCAGUAGAAAUUCAAAUUCAAGAACUUACGGAAAGGCAACAAGAGCUUAUUCAGAAAAAAAAAGUCAACAGAGGAUUGAGCAUCA"}, "B4": {"name": "chr9:130903550:130903651:-|3pUTR|ENSG00000130720|msi1|total|mutant (ssRNA)", "RNA": "GGGAGUUCUACAGUCCGACGAUCAAAUACCCGGCAUUAUGGGGACAGAGAGCAGGGGGCAGACAGCACCCCUGGAGUCCUCCCCGCAGAUCGUGGGGAACGUCAGGUCUCUCUGAGGUCAGGUCUGAGGCCAGUAUCCUCCAGCAACAGAGGAUUGAGCAUCA"}, "B5": {"name": "chr1:113590523:113590624:+|CDS|ENSG00000081026|unk|FALSE|unique (ssRNA)", "RNA": "GGGAGUUCUACAGUCCGACGAUCUCAUCUGACUGGAUGAAGACUGUUCCAAGUUACAACCAAACAAAUAGCUCCAUGGACUUUAGAAAUUAUAUGAUGAGAGAUGAGACUCUGGAACCACUGCCCAAAAACUGGGAAAUGGCCCAACAGAGGAUUGAGCAUCA"}, "B6": {"name": "chr4:127885990:127886091:+|CDS|ENSG00000142731|msi1|FALSE|unique (ssRNA)", "RNA": "GGGAGUUCUACAGUCCGACGAUCAUUACUUAUCGGGAGACCACCCUUCGACACUGACACAGUCAAGAACACAUUAAAUAAAGUAGUAUUGGCAGAUUAUGAAAUGCCAUCUUUUUUGUCAAUAGAGGCCAAGGACCUUAUUCACAACAGAGGAUUGAGCAUCA"}, "B7": {"name": "chr8:23842656:23842757:-|3pUTR|ENSG00000159167|msi1|total|mutant (ssRNA)", "RNA": "GGGAGUUCUACAGUCCGACGAUCCCCCAAACUUAUGGACACUGCCUCCGCCUCUUGGAAAUCAGGCCGACCAUAUUCUAAGUCCGACUCUUCCCCUCCCUCCCACACUUCCCACCCCCAGGCAAGGCUGACUUCUCUGAAUCACAACAGAGGAUUGAGCAUCA"}, "B8": {"name": "ENSG00000070961:be:win_3851|3pUTR|ENSG00000070961|bound_else_gene|NA|bound_elsewhere_windowed (ssRNA)", "RNA": "GGGAGUUCUACAGUCCGACGAUCUUUUUGGGGGGUGGGAGAAAUGAACUGACAGAUAAACAGUAACUCAGCGUAAGUGACCUGUGGAUCAUCAGUAGUACCCAAGCAUGGUCCUGAACAGUGUAUUAGCAGAGCUUUAGUUUACAACAGAGGAUUGAGCAUCA"}, "B9": {"name": "chr19:34227675:34227687:+|3pUTR|ENSG00000257103|msi1_unk|FALSE|overlapping (ssRNA)", "RNA": "GGGAGUUCUACAGUCCGACGAUCUUAAAACAUGAGCAUUAAAUAUAUUUGGAAUAGCAGAAGGUUAAGUAAUUUCUUAUGUAUAGUUAAACUAAAGCAGUACUUCAGUGGGACUUAACAAGUAUUUUUUCAUCACUGAAAGGUCAACAGAGGAUUGAGCAUCA"}, "B10": {"name": "chr19:51415897:51416167:-|CDS|ENSG00000142512|control|control|control (ssRNA)", "RNA": "GGGAGUUCUACAGUCCGACGAUCGCCACACUGAGCUGGGUCCUGCAGAACAGAGUCCUCUCCUCGUCCCAUCCCUGGGGCCCUAGACCCCUGGGGCUGGAGCUGCCCGGGGUGAAGGCUGGGGAUUCAGGGCGCUACACCUGCCAACAGAGGAUUGAGCAUCA"}, "B11": {"name": "chr1:180199467:180199568:+|3pUTR|ENSG00000116260|msi1|FALSE|unique (ssRNA)", "RNA": "GGGAGUUCUACAGUCCGACGAUCCACAGGAACAAUUUCCUCAAGGAGACAGUGGCAUGGAGCUUUGAAAGACGAGUAGGUGUUAGCAAGGAAAUAAGGAGGAACGGGGGUUACGGGCAGAGGAGAAAGCACAUGCCAAGUCAGCAACAGAGGAUUGAGCAUCA"}, "B12": {"name": "chr15:55376998:55377117:-|CDS|ENSG00000260916|unk|total|mutant (ssRNA)", "RNA": "GGGAGUUCUACAGUCCGACGAUCUAUCUAUAUUGGAACUGCCAGUGAUGAUUCUGAUAUUGUUACCCUUGAGCCACCUAAGUCCGAAGAAAUUGGAAAUCAAGAAGUUGUCAUUGUUGAAGAAGCACAGAGUUCAGAAGACUUCAACAGAGGAUUGAGCAUCA"}, "B13": {"name": "chr15:63774837:63774950:-|CDS|ENSG00000103657|unk|FALSE|unique (ssRNA)", "RNA": "GGGAGUUCUACAGUCCGACGAUCGUAACAACAUUUCUUAAAGGAGUCACUAUUCCUAAUUCUGGGGCAGACACUUUAGGUCGUAGAUUAGCUUCUGAGUUGCUGCUUGGUUUGGCAGCUCAACGAGGCUCAUUGCGAUAUCUUCAACAGAGGAUUGAGCAUCA"}, "B14": {"name": "chr12:68660398:68660499:+|3pUTR|ENSG00000127314|msi1|total|mutant (ssRNA)", "RNA": "GGGAGUUCUACAGUCCGACGAUCUUGAGGUGGCCAAAUGUAAACUAAAAGCCUUAAUUAAAGUGGUGCAAUUUUGUAUAACUCCGCAUCAGCCGUUCAAUAAAUUUGGAUUGCCAUGCAAGGGCUUGCAUUAUAAUUACUUGCCAACAGAGGAUUGAGCAUCA"}, "B15": {"name": "chr5:103029089:103029184:+|3pUTR|ENSG00000145730|msi1_unk|FALSE|overlapping (ssRNA)", "RNA": "GGGAGUUCUACAGUCCGACGAUCAACCAAGCUUUGAUUUAGAUUGAGUAAGAUUUACCCAGAAUGUCAGAUUCCUUUCCCUUUAGCACGUUUAAAGUUCUGUGUAUUUAAUUGUAAACUGUACUAGUCUGUGUGGGACUGUACCAACAGAGGAUUGAGCAUCA"}, "B16": {"name": "chr2:32415436:32415554:+|CDS|ENSG00000115760|unk|FALSE|unique (ssRNA)", "RNA": "GGGAGUUCUACAGUCCGACGAUCUGGGACUUUGGUUCAGUGCUUGAGGCUGCCAAAGUUUGCAGAGGAGGAGAAUCUUUGUAUAGACUCAAUAACUCCUUGUGCUGACGGAAUUCAUUUGUUGGUAGGACUGCGGACAUGCCCCAACAGAGGAUUGAGCAUCA"}, "B17": {"name": "chr1:43978039:43978149:+|3pUTR|ENSG00000117410|unk|total|mutant (ssRNA)", "RNA": "GGGAGUUCUACAGUCCGACGAUCGGCCGUGCCUCACUUUUAUUUAUUGCUGGUUUUCCUGGGACAGCUGGAGCUGUGUCCCUCCGCCUUUCAGAGGCUUGGUGUUCAGGGCCCUCCCUGCACUCCCCUCUUGCUGCGUGUUGACAACAGAGGAUUGAGCAUCA"}, "B18": {"name": "ENSG00000107863:be:win_5401|CDS|ENSG00000107863|bound_else_gene|NA|bound_elsewhere_windowed (ssRNA)", "RNA": "GGGAGUUCUACAGUCCGACGAUCAGACAUACACUAGGAGGGCACAGAGAUGCUACCGAAAUCAGCGUUUUGAAUUUUUGGAAAGUGCAUGAGCAGAGCGGGGAGAGAGAAUCUGAACUUUCAGCUGUAAACCGGUUAAAACCACAACAGAGGAUUGAGCAUCA"}, "B19": {"name": "ENSG00000156976:stop:overlap|stop_codon|ENSG00000156976|stop_codon|NA|stop_codon (ssRNA)", "RNA": "GGGAGUUCUACAGUCCGACGAUCCUUUGGUUAUAAAUUAUGAUCUACCUACCAAUCGUGAAAACUAUAUUCACAGGAGUCGAUAGCAGCAGUUGGUGACGAGAUGGCACUCAGAAACGGCGUUGACGUAAUUUAGGACGUGGACAACAGAGGAUUGAGCAUCA"}, "B20": {"name": "chr2:159967538:159967678:-|CDS|ENSG00000153246|control|control|control (ssRNA)", "RNA": "GGGAGUUCUACAGUCCGACGAUCUAGUGAAGAGUGUUCAGUUUCUAUGCCUAGUAUCUGUAAGCGAAAAAAGGUUUGGCUCAUAGAGAAAAAGAAAGAUACACCAAAACAACAUGGAACGUGUCCCAAAGGAUGGCUAUAUUUCAACAGAGGAUUGAGCAUCA"}, "B21": {"name": "ENSG00000187498:stop:overlap|stop_codon|ENSG00000187498|stop_codon|NA|stop_codon (ssRNA)", "RNA": "GGGAGUUCUACAGUCCGACGAUCAGGUGAACCGGGACCUCCUGGAUUGCCAGGCUCCGUGGGGUCUCCAGGAGUUCCAGGAAUAGGCCCCCCUGGAGCUAGGGGUCCCCCUGGAGGACAGGGACCACCGGGGUUGUCAGGCCCCAACAGAGGAUUGAGCAUCA"}, "B22": {"name": "chr10:71816642:71816777:-|3pUTR|ENSG00000197746|msi1_unk|total|mutant (ssRNA)", "RNA": "GGGAGUUCUACAGUCCGACGAUCUUGUUUGGGGUUCUGUGGGUUUGGGUGGGAAGAGGGCCAUCUGCCUGAAUGUAACCUGCCCGCUCUCCGAAGGCCCUGCGGGCCUGGCUUGUGUGAGCGUGUGGACAGUGGUGGCCGCGCCAACAGAGGAUUGAGCAUCA"}}, "note": "In all, about 5,800 sequences were measured (“enrichment r”: median about 0.68, highest 2% from about 11 on). The list is a sample of the results.", "data": [{"molecular_target": "T1, UNK ZnF1-6 (called full-length) (human, UniProt Q9C0B0 30-357)", "T1 sequence": "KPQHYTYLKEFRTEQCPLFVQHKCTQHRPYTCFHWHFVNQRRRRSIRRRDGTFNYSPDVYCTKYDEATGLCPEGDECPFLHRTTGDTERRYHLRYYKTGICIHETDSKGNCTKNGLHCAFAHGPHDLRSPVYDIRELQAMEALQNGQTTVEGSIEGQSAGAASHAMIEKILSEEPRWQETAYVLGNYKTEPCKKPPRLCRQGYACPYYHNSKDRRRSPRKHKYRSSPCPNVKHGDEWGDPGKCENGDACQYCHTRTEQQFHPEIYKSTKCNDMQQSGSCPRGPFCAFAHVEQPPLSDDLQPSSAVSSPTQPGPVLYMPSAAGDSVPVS", "test": "nsRBNS (natural sequence RNA bind-n-seq); RBNS binding buffer (assumed for nsRBNS): 25 mM Tris pH 7.5, 150 mM KCl, 3 mM MgCl2, 0.01% Triton X-100, 500 ug/ml BSA, 20 U/ml SUPERase-In, 4 C; UNK is unkempt and MSI1 is Musashi-1; names of the RNAs are library labels; protein concentration not given here; high values mean tight binding", "units": {"binding signal": "enrichment R"}, "values": [{"binder": "B1", "binding signal": 0.751}, {"binder": "B2", "binding signal": 0.98}, {"binder": "B3", "binding signal": 0.594}, {"binder": "B4", "binding signal": 0.72}, {"binder": "B5", "binding signal": 1.15}, {"binder": "B6", "binding signal": 1.26}, {"binder": "B7", "binding signal": 1.07}, {"binder": "B8", "binding signal": 1.18}, {"binder": "B9", "binding signal": 1.37}, {"binder": "B10", "binding signal": 0.641}, {"binder": "B11", "binding signal": 1.51}, {"binder": "B12", "binding signal": 0.258}, {"binder": "B13", "binding signal": 0.542}, {"binder": "B14", "binding signal": 0.352}, {"binder": "B15", "binding signal": 1.16}, {"binder": "B16", "binding signal": 0.624}, {"binder": "B17", "binding signal": 0.779}, {"binder": "B18", "binding signal": 0.693}, {"binder": "B19", "binding signal": 0.52}, {"binder": "B20", "binding signal": 0.378}, {"binder": "B21", "binding signal": 0.745}, {"binder": "B22", "binding signal": 0.901}]}]}
